Source: PubChem BioAssay (Broad Institute)
Rows were chosen to be rich in hits. Some 7.4% of all compounds tested hit in one or more screens of this group.
PD-1 reverse act: reversal of PD-1 mediated T-cell inhibition; primary human CD4 T cells, PD-L1 beads, CellTiter-Glo 96 h; 29,000 tested, under 10 active; activation, % (no concentration beside the values); AID 2316; call rule not given here
YB-1 expression: YB-1 expression inhibition | U2OS, qRT-PCR YB-1 vs CDIP delta delta Cp, 16 h; active compounds read high; zero = DMSO, each unit about twofold | delta delta Cp (YB-1 minus CDIP) (no concentration beside the values) | hit rate 0.37% among 30,000 | AID 434959;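 active means delta delta Cp rounded down to an integer at or above 3, about 3 SD of DMSO wells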;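 further: higher means less YB-1 transcript or more CDIP transcript relative to DMSO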
Shh pathway inh: blocks Sonic Hedgehog signaling; Shh-LIGHT2 Gli-luciferase reporter, 30 h; inhibition, % (no concentration beside the values); hit rate 2.1% among 22,000; AID 2313;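 active means mean inhibition across valid replicates above about 65%, limit read from the data; inconclusive means mean under the limit, yet half or more replicates past it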;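 further: pathway switched on by Shh-conditioned medium diluted 1 in 25 in low serum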
MITF inhib: inhibitors of MITF | inhibition, % (test concentration not listed) | AID 2240 | TRPM1 promoter luciferase, luminescence, 24 h | hit rate 0.28% among 37,000; in the data active means inhibition above about 85%; inconclusive means no clear call, values can overlap the other calls; inactive means below about 68%;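 further: human melanocyte line stably carrying TRPM1 promoter luciferase reporter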
NOMO-1 viab: STK33 inhibitor candidate reducing NOMO-1 cell viability. inhibition, % (no concentration beside the values). hit rate 7.5% among 37,000. AID 2330. NOMO-1 AML viability, CellTiter-Glo luminescence, 72 h; in the data active means inhibition above about 80%; inconclusive means no clear call, values can overlap the other calls
A number is an active result; - = inactive; ? = inconclusive; . = no result shown.

SMILES	PD-1 reverse act	YB-1 expression	Shh pathway inh	MITF inhib	NOMO-1 viab
COc1ccc2c(c1)OC/C(=C\c1ccc(OC)c(O)c1)C2=O	.	-	?	-	107.4
C[C@@H]1CN([C@H](C)CO)C(=O)c2cc(NC(=O)c3ccncc3)ccc2O[C@@H]1CN(C)Cc1ccc(C(=O)Nc2ccccc2N)cc1	-	-	.	-	?
COc1cc2c(c(O)c1OC)C(=O)CC(c1ccc(O)cc1)O2 (centres undefined)	-	-	-	-	-
O=C(COc1ccc(Br)cc1)NCC1CCCO1 (centres undefined)	-	9.52	-	-	-
CC(=O)OC[C@]12CCC(C)=CC1O[C@@H]1[C@H](O)[C@@H](O[C@H]3O[C@H](CO)[C@@H](O)[C@H](O)[C@H]3O)[C@@]2(C)C12CO2 (some centres undefined)	.	-	-	.	.
COc1cc2c(c(OC)c1)C(=O)OC(C)C2 (centres undefined)	-	-	-	-	-
CC(C)(C)Nc1cccccc1=NCc1ccccc1	-	-	.	-	91.9
C[C@@H]1CN([C@H](C)CO)C(=O)c2cc(NC(=O)Cc3ccccc3)ccc2O[C@H]1CN(C)Cc1ccc(C(=O)Nc2ccccc2N)cc1	-	-	.	-	-
C[C@@H]1CCCCO[C@@H](CN(C)C(=O)Nc2ccccc2)[C@@H](C)CN([C@H](C)CO)C(=O)c2cc(NC(=O)C3CCCCC3)ccc2O1	.	-	-	-	-
COC(=O)c1cc(-c2ccccc2)sc1NC(=O)c1cc(-c2cccnc2)nc2ccccc12	.	.	.	-	-
C[C@@H]1CN([C@@H](C)CO)C(=O)c2cc(NS(=O)(=O)c3cccs3)ccc2O[C@@H]1CN(C)C(=O)Nc1ccc(C(F)(F)F)cc1	-	-	.	-	-
Cc1cc(Sc2ccc(Cl)cc2)nc(-c2ccccn2)n1	-	-	-	-	?
C[C@]12CCC3c4ccc(O)cc4CCC3C1CC[C@@H]2O (some centres undefined)	.	-	74	-	-
C[C@H]1CN([C@@H](C)CO)C(=O)c2cc(NC(=O)c3ccncc3)ccc2O[C@@H]1CN(C)Cc1ccc(C(=O)Nc2ccccc2N)cc1	-	-	.	-	-
O=C1N=C(c2cccc(O)c2)c2ccccc2Nc2ccccc21	-	-	86	-	-
Cc1ccc(S(=O)(=O)Nc2ccc3c(c2)C(=O)N([C@@H](C)CO)C[C@@H](C)[C@@H](CN(C)C(=O)Nc2ccc(C(F)(F)F)cc2)O3)cc1	-	-	-	-	111
COc1c(O)c2c(=O)cc(OC)c3c4c(OC)cc(=O)c5c(O)c(OC)c(C[C@@H](C)OC(=O)c6ccccc6)c(c(c1C[C@@H](C)OC(=O)Oc1ccc(O)cc1)c23)c54	-	-	72	-	142
C[C@@H]1CN([C@@H](C)CO)C(=O)Cc2cc(NC(=O)Nc3ccc(C(F)(F)F)cc3)ccc2O[C@@H]1CN(C)C(=O)Nc1ccccc1	-	-	-	-	112
COc1ccc(F)cc1S(=O)(=O)Nc1cccc(S(=O)(=O)N2CC3(C)CC2CC(C)(C)C3)c1 (centres undefined)	-	.	.	-	-
N#Cc1c(-c2ccccc2Cl)cc(C2CC2)nc1N	-	-	-	-	-
C[C@H]1CN([C@@H](C)CO)C(=O)Cc2cc(NC(=O)Nc3cccc4ccccc34)ccc2O[C@@H]1CN(C)CC1CCCCC1	-	-	-	-	135.8
C[C@@H]1CCCCO[C@H](CN(C)Cc2ccc(C(=O)Nc3ccccc3N)cc2)[C@@H](C)CN([C@H](C)CO)C(=O)c2cc(NS(=O)(=O)c3ccc(F)cc3)ccc2O1	-	-	.	-	127.8
C[C@@H]1CN([C@H](C)CO)C(=O)Cc2cc(NC(=O)Cc3cn(C)c4ccccc34)ccc2O[C@H]1CN(C)Cc1ccc(C(F)(F)F)cc1	-	-	-	-	133
C[C@@H]1CN([C@H](C)CO)C(=O)Cc2cc(NC(=O)Cc3cn(C)c4ccccc34)ccc2O[C@@H]1CN(C)Cc1ccc(Cl)c(Cl)c1	-	-	-	-	95.2
COc1ccc(NC(=O)Nc2ccc3c(c2)C(=O)N([C@@H](C)CO)C[C@H](C)[C@H](CN(C)Cc2ccc(C(=O)Nc4ccccc4N)cc2)O3)cc1	-	-	.	-	-
SMILES	PD-1 reverse act	YB-1 expression	Shh pathway inh	MITF inhib	NOMO-1 viab
Cc1cc(C(=O)Nc2cccc3c2O[C@H](CN(C)C(=O)NC(C)C)[C@H](C)CN([C@H](C)CO)C3=O)n(C)n1	-	-	-	-	-
C[C@@H]1CN([C@@H](C)CO)C(=O)Cc2cc(NS(=O)(=O)c3ccc(F)cc3)ccc2O[C@@H]1CN(C)Cc1ccc(C(F)(F)F)cc1	-	-	-	-	103
C[C@@H]1CN([C@H](C)CO)C(=O)Cc2cc(NS(=O)(=O)c3ccc(F)cc3)ccc2O[C@H]1CN(C)Cc1ccc(C(F)(F)F)cc1	-	-	-	-	127
C[C@H]1CN([C@@H](C)CO)C(=O)c2cccc(NC(=O)Nc3ccccc3)c2O[C@@H]1CN(C)Cc1ccc(C(F)(F)F)cc1	-	-	-	-	104
C[C@@H]1CN([C@@H](C)CO)C(=O)c2cc(NS(=O)(=O)c3ccc(Cl)cc3)ccc2O[C@@H]1CN(C)Cc1ccc(Oc2ccccc2)cc1	.	-	.	-	113.5
C[C@H]1CN([C@@H](C)CO)C(=O)Cc2cc(NC(=O)Cc3cn(C)c4ccccc34)ccc2O[C@@H]1CN(C)Cc1ccc(-c2ccccc2)cc1	-	-	-	-	121.9
NC(=O)c1ccccc1NCC(=O)c1ccc(F)cc1	-	-	-	-	-
C[C@H](CO)N1C[C@H](C)[C@H](CN(C)CC2CC2)Oc2c(NC(=O)C3CCCCC3)cccc2C1=O	-	-	-	-	-
COc1cc(/C=C2\Oc3cc(O)ccc3C2=O)ccc1O	-	-	-	-	-
Cc1ccc(S(=O)(=O)N(C)Cc2nc(-c3ccc(Br)cc3)no2)cc1	-	.	.	-	-
C[C@H]1CN([C@@H](C)CO)C(=O)c2cc(NC(=O)Nc3ccc4c(c3)OCO4)ccc2O[C@H]1CN(C)Cc1ccc(Cl)c(Cl)c1	-	-	-	-	-
C[C@H]1CN([C@@H](C)CO)C(=O)Cc2cc(NS(=O)(=O)c3ccccc3)ccc2O[C@H]1CN(C)Cc1ccc(Cl)c(Cl)c1	-	-	-	-	100
C[C@@H]1CCCCO[C@@H](CN(C)C(=O)Nc2ccc(C(F)(F)F)cc2)[C@@H](C)CN([C@H](C)CO)C(=O)c2cc(NS(=O)(=O)c3ccc(F)cc3)ccc2O1	-	-	98	-	110
C[C@H]1CN([C@@H](C)CO)C(=O)Cc2cc(NC(=O)Cc3cn(C)c4ccccc34)ccc2O[C@H]1CN(C)Cc1ccc(Oc2ccccc2)cc1	-	-	-	-	?
C[C@H]1CN([C@@H](C)CO)C(=O)c2cc(NS(=O)(=O)c3ccc(F)cc3)ccc2O[C@@H]1CN(C)Cc1ccc(Oc2ccccc2)cc1	-	-	-	-	117
CC1=COC=C(C=NCc2ccccc2)N1c1ccccc1	-	-	.	-	-
Cc1ccc(S(=O)(=O)Nc2ccc3c(c2)C(=O)N([C@H](C)CO)C[C@H](C)[C@H](CN(C)S(C)(=O)=O)OCCCC[C@@H](C)O3)cc1	-	-	-	-	-
C[C@@H]1CN([C@@H](C)CO)C(=O)Cc2cc(NC(=O)Cc3cn(C)c4ccccc34)ccc2O[C@@H]1CN(C)Cc1ccccc1	-	-	-	-	-
COc1cc2c(c(OC)c1OC)-c1ccc(OC)c(=O)cc1[C@@H](NC(C)=O)CC2	.	-	91.2	-	117.6
